In PubChem BioAssay (Tox21):
Values joined by “and” are separate entries in the source; they are usually repeats but may differ in a detail not shown here. Equal values may be shown once. Values without a mark were called inactive. Inconclusive results are not listed. Where a call stands in place of a potency, no number is given. Active and inactive are the calls of the source. Unless noted, calls follow the shape of the dose curve; as a rule, active = well fitted curve in the direction sought with a large enough effect in the repeat runs; inconclusive = weak or mixed curves; inactive = no such curve, though single readings can be large; an effect the other way counts as inactive or inconclusive.

How the values were obtained:
[1] = qHTS assay for small molecule agonists of the p53 signaling pathway (AID 651631; calls by dose curve; also: nearly all actives have a fitted effect of over 15% in size; also: potency is read from the fitted curve at half-maximal effect)
Summary of the method: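 HCT-116 cells carrying a stable p53 response element–beta-lactamase reporter were plated, rested 5 h at 37 °C, then exposed to compound in DMSO for 16 h at 37 °C; reporter activity was read as FRET substrate fluorescence after 2 h at room temperature.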

[2] = qHTS assay for small molecules that induce genotoxicity in human embryonic kidney cells expressing luciferase-tagged ATAD5 (AID 651632); also: nearly all actives have a fitted effect of over 15% in size
Summary of the method: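 Luminescence read-out: after 16 hr compound exposure at 37C, ATAD5-luciferase HEK293T cells received Amplite, 30 min RT, then CCD imaging. A rise in signal marks genotoxic stress.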

[3] = qHTS assay for small molecule agonists of the p53 signaling pathway - cell viability (AID 651633; calls by dose curve; also: series mostly up to about 83 µM; nearly all actives have a fitted effect of over 30% in size)
Summary of the method: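 p53RE-bla cells were treated with compound for 16 hours at 37 C. Cytotoxicity was then measured as CellTiter-Glo luminescence after 30 min at room temperature.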

[4] = qHTS assay for small molecules that induce genotoxicity in human embryonic kidney cells expressing luciferase-tagged ATAD5 - cell viability (AID 651634; calls by dose curve; also: nearly all actives have a fitted effect of over 25% in size; also: potency is read from the fitted curve at half-maximal effect)
Summary of the method: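 HEK293T ATAD5-luc cells, 2,000/well; compound 15.5 hr, 37C/5% CO2; CellTiter-Fluor 30 min, 37C; fluorescence read.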

[5] = qHTS assay for small molecule disruptors of the mitochondrial membrane potential - cell viability (AID 720634; calls by dose curve;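 also: human HepG2 liver cancer cells; series mostly up to about 83 µM; nearly all actives have a fitted effect of over 20% in size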)
Summary of the method: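 Luminescence from CellTiter-Glo (ATP content) gave viability in HepG2 cells, read in the same wells as the MMP dye assay after 1 hr compound exposure at 37 C.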

[6] = qHTS assay to test for compound auto fluorescence at 590 nm (red) in HepG2 cells (AID 720674)
Summary of the method: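 Seeding: 2,000 HepG2 cells/well, MEM/10% FBS, overnight 37 C. Dosing: compound vs DMSO. Incubation: 1 hr, 37 C, 5% CO2. Read: fluorescence 540 ex/590 em, Rose Bengal sodium as red reference.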

[7] = qHTS assay to test for compound auto fluorescence at 535 nm (green) in HepG2 cells (AID 720675)
[8] = qHTS assay to test for compound auto fluorescence at 460 nm (blue) in HEK293 cells (AID 720678)
Summary of the method: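 Cells were seeded and left to adhere for 4-5 hr at 37C. Compounds were then pin-transferred. After an overnight incubation at 37C under 5% CO2, intrinsic fluorescence at 405/460 nm was measured and referenced to triamterene.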

[9] = qHTS assay to test for compound auto fluorescence at 590 nm (red) in HEK293 cells (AID 720679)
Summary of the method: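 Each well held 2,000 HEK293 cells in medium containing 10% dialyzed FBS. Following 4-5 hr attachment at 37C, 23 nL test compound or DMSO was added; plates sat overnight, and red fluorescence (540/590nm) was recorded.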

[10] = qHTS assay for small molecule disruptors of the mitochondrial membrane potential (AID 720635); also: potency is read from the fitted curve at half-maximal effect
Summary of the method: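 HepG2 cells exposed to compound 1 hr at 37C, then Mito-MPS dye 30 min. Ratio read of aggregate (540/590 nm) versus monomer (490/535 nm) fluorescence.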

In the case of `C=CC(=O)NC(C)(C)CC(C)=O`, the Potency [1] is reported as “inactive”, the Potency [2] is reported as “inactive” and the Potency [3] is reported as “inactive”. For the same compound, the Potency [4] was “inactive”, the Potency [5] was “inactive” and the outcome [6] was “inactive”.
For `c1ccc2c(c1)sc1ccccc12`, the Potency [1] was “inactive”, the Potency [2] was “inactive” and the Potency [3] was “inactive”. The Potency [4] was “inactive”, the Potency [5] was “inactive” and the outcome [6] was “inactive”. For the same compound, the outcome [7] was “inactive”, the outcome [8] was “inactive” and the outcome [9] was “inactive”.
For `C=CCc1ccc(OC(=O)Cc2ccccc2)c(OC)c1`, the Potency [1] was “inactive”, the Potency [2] was “inactive” and the Potency [3] was “inactive”. For the same compound, the Potency [4] was “inactive”, the Potency [10] was “inactive” and the outcome [6] was “inactive”. For the same compound, the outcome [7] was “inactive” and the outcome [8] was “inactive”.
In the case of `Cc1cnc(C2=NC(C)(C(C)C)C(=O)N2)c(C(=O)O)c1` (configuration not stated), the Potency [1] is reported as “inactive”, the Potency [2] is reported as “inactive” and the Potency [3] is reported as “inactive”. For the same compound, the Potency [4] was “inactive”, the Potency [5] was “inactive” and the outcome [6] was “inactive”. The outcome [7] was “inactive”, the outcome [8] was “inactive” and the outcome [9] was “inactive”.
For `CCSCc1ccccc1OC(=O)NC`, the Potency [1] was “inactive”, the Potency [2] was “inactive” and the Potency [3] was “inactive”. For the same compound, the Potency [4] was “inactive”, the Potency [5] was “inactive” and the outcome [6] was “inactive”. For the same compound, the outcome [7] was “inactive”, the outcome [8] was “inactive” and the outcome [9] was “inactive”.
In the case of `CCCN(CCC)C(=O)Cc1c(-c2ccc(Cl)cc2)nc2ccc(Cl)cn12`, the Potency [1] is reported as “inactive”, the Potency [2] is reported as “inactive” and the Potency [3] is reported as “inactive”. The Potency [4] was “inactive”, the Potency [5] was “inactive” and the outcome [6] was “inactive”. The outcome [7] was “inactive”, the outcome [8] was “inactive” and the outcome [9] was “inactive”.
For `CCCC[N+]1(C)[C@@H]2CC(OC(=O)[C@H](CO)c3ccccc3)C[C@H]1[C@@H]1O[C@@H]12` (some centres not stated), the Potency [1] was “inactive”, the Potency [2] was “inactive” and the Potency [3] was “inactive”. For the same compound, the Potency [4] was “inactive”, the Potency [5] was “inactive” and the Potency [10] was “inactive”. The outcome [6] was “inactive”, the outcome [8] was “inactive” and the outcome [9] was “inactive”.
With `CC(C)C1(C)N=C(c2ncccc2C(=O)O)NC1=O` (configuration not stated) the Potency [1] was “inactive”, the Potency [2] was “inactive” and the Potency [3] was “inactive”. The Potency [4] was “inactive”, the Potency [5] was “inactive” and the outcome [6] was “inactive”. For the same compound, the outcome [7] was “inactive”, the outcome [8] was “inactive” and the outcome [9] was “inactive”.
In the case of `CCCN(CCC)c1c([N+](=O)[O-])cc(C(C)C)cc1[N+](=O)[O-]`, the Potency [1] is reported as “inactive”, the Potency [2] is reported as “inactive” and the Potency [3] is reported as “inactive”. The Potency [4] was “inactive”, the Potency [5] was “inactive” and the Potency [10] was 12.2 µM (active). The outcome [6] was “inactive”, the outcome [8] was “inactive” and the outcome [9] was “inactive”.
With `CCCC[N+](CCCC)(CCCC)CCCC` the Potency [1] was “inactive”, the Potency [2] was “inactive” and the Potency [3] was “inactive”. For the same compound, the Potency [4] was “inactive”, the Potency [5] was “inactive” and the outcome [6] was “inactive”. For the same compound, the outcome [7] was “inactive”, the outcome [8] was “inactive” and the outcome [9] was “inactive”.
For `CC(Cc1ccccc1)NCc1ccccc1Cl` (configuration not stated), the Potency [1] was “inactive”, the Potency [2] was “inactive” and the Potency [3] was “inactive”. For the same compound, the Potency [4] was “inactive”, the Potency [5] was “inactive” and the outcome [6] was “inactive”. The outcome [7] was “inactive”.
For `COc1cc(C[C@@H](C)N)c(OC)cc1Br`, the Potency [1] was “inactive”, the Potency [2] was “inactive” and the Potency [3] was “inactive”. For the same compound, the Potency [4] was “inactive”, the Potency [5] was “inactive” and the outcome [6] was “inactive”. For the same compound, the outcome [8] was “inactive” and the outcome [9] was “inactive”.
With `CCOP(=S)(S)OCC` the Potency [1] was “inactive”, the Potency [2] was “inactive” and the Potency [3] was “inactive”. For the same compound, the Potency [4] was “inactive”, the Potency [5] was “inactive” and the outcome [6] was “inactive”. For the same compound, the outcome [7] was “inactive”, the outcome [8] was “inactive” and the outcome [9] was “inactive”.
With `COC(=O)Cc1ccccc1` the Potency [1] was “inactive”, the Potency [2] was “inactive” and the Potency [3] was “inactive”. For the same compound, the Potency [4] was “inactive”, the Potency [5] was “inactive” and the outcome [6] was “inactive”. The outcome [7] was “inactive”, the outcome [8] was “inactive” and the outcome [9] was “inactive”.
With `C=CCOC(=O)C(C)(C)OC(=O)c1cc(-n2c(=O)cc(C(F)(F)F)n(C)c2=O)ccc1Cl` the Potency [1] was “inactive”, the Potency [2] was “inactive” and the Potency [3] was “inactive”. For the same compound, the Potency [4] was “inactive”, the Potency [5] was “inactive” and the outcome [6] was “inactive”. For the same compound, the outcome [7] was “inactive”, the outcome [8] was “inactive” and the outcome [9] was “inactive”.
With `COC(=O)C1(O)c2ccccc2-c2ccccc21` the Potency [1] was “inactive”, the Potency [2] was “inactive” and the Potency [3] was “inactive”. The Potency [4] was “inactive”, the Potency [5] was “inactive” and the outcome [6] was “inactive”. The outcome [7] was “inactive”, the outcome [8] was “inactive” and the outcome [9] was “inactive”.
With `CCOC(=O)c1cncn1C(C)c1ccccc1` (configuration not stated) the Potency [1] was “inactive”, the Potency [2] was “inactive” and the Potency [3] was “inactive”. For the same compound, the Potency [4] was “inactive”, the Potency [5] was “inactive” and the fluorescence, relative to Rose Bengal [6] was -0.315% [at 18.6 µM]. It also gave a fluorescence, % of fluorescein control [7] of 0.021% [at 18.6 µM], a fluorescence, % of triamterene [8] of -0.152% [at 18.6 µM] and a fluorescence, % of fluorescent control [9] of 0.134% [at 18.6 µM].
In the case of `C=CCc1ccccc1O`, the Potency [1] is reported as “inactive”, the Potency [2] is reported as “inactive” and the Potency [3] is reported as “inactive”. For the same compound, the Potency [4] was “inactive”, the Potency [5] was “inactive” and the outcome [6] was “inactive”. For the same compound, the outcome [8] was “inactive” and the outcome [9] was “inactive”.
For `CN(C)C(=O)Nc1cccc(OC(=O)NC(C)(C)C)c1`, the Potency [1] was “inactive”, the Potency [2] was “inactive” and the Potency [3] was “inactive”. The Potency [4] was “inactive”, the Potency [5] was “inactive” and the Potency [10] was “inactive”. For the same compound, the outcome [6] was “inactive”, the outcome [8] was “inactive” and the outcome [9] was “inactive”.
For `COc1ccc(C(O)(c2cncnc2)C2CC2)cc1` (configuration not stated), the Potency [1] was “inactive”, the Potency [2] was “inactive” and the Potency [3] was “inactive”. For the same compound, the Potency [4] was “inactive”, the Potency [5] was “inactive” and the outcome [6] was “inactive”. For the same compound, the outcome [7] was “inactive”, the outcome [8] was “inactive” and the outcome [9] was “inactive”.
In the case of `CCOP(=S)(OCC)SCSc1cc(Cl)ccc1Cl`, the Potency [1] is reported as “inactive”, the Potency [2] is reported as “inactive” and the Potency [3] is reported as “inactive”. The Potency [4] was “inactive”, the Potency [5] was “inactive” and the outcome [6] was “inactive”. For the same compound, the outcome [7] was “inactive”, the outcome [8] was “inactive” and the outcome [9] was “inactive”.
With `CC(C)(C)NCC(O)c1ccccc1Cl` (configuration not stated) the Potency [1] was “inactive”, the Potency [2] was “inactive” and the Potency [3] was “inactive”. For the same compound, the Potency [4] was “inactive”, the Potency [5] was “inactive” and the outcome [6] was “inactive”. For the same compound, the outcome [7] was “inactive” and the outcome [8] was “inactive”.
In the case of `N#CC1(N=NC2(C#N)CCCCC2)CCCCC1`, the Potency [1] is reported as “inactive”, the Potency [2] is reported as “inactive” and the Potency [3] is reported as “inactive”. For the same compound, the Potency [4] was “inactive”, the Potency [10] was “inactive” and the outcome [6] was “inactive”. The outcome [7] was “inactive”, the outcome [8] was “inactive” and the outcome [9] was “inactive”.
For `O=C1c2ccccc2C(=O)N1SC(Cl)(Cl)Cl`, the Potency [1] was 8.51 µM (active) and 4.33 µM (active), the Potency [2] was “inactive” and the Potency [3] was “inactive”. For the same compound, the Potency [4] was 60.3 µM (active), the Potency [10] was 4.79 µM (active) and 7.7 µM (active) and the outcome [6] was “inactive”. The outcome [7] was “inactive”, the outcome [8] was “inactive” and the outcome [9] was “inactive”.
With `Cc1nnc(-c2ccccc2)c(=O)n1N` the Potency [1] was “inactive”, the Potency [2] was “inactive” and the Potency [3] was “inactive”. For the same compound, the Potency [4] was “inactive”, the Potency [10] was “inactive” and the outcome [6] was “inactive”. For the same compound, the outcome [7] was “inactive”, the outcome [8] was “inactive” and the outcome [9] was “inactive”.
For `CCCC[P+](CC)(CCCC)CCCC` (tested in a mixture with another compound), the Potency [1] was “inactive”, the Potency [2] was “inactive” and the Potency [4] was “inactive”. The Potency [5] was “inactive”, the outcome [6] was “inactive” and the outcome [7] was “inactive”. For the same compound, the outcome [9] was “inactive”.
In the case of `O=C(O)c1cc(I)cc(I)c1I`, the Potency [1] is reported as “inactive”, the Potency [2] is reported as “inactive” and the Potency [3] is reported as “inactive”. The Potency [4] was “inactive”, the Potency [10] was “inactive” and the outcome [6] was “inactive”. The outcome [7] was “inactive”, the outcome [8] was “inactive” and the outcome [9] was “inactive”.
